hgDAF12 agonist – activates the H. glycines DAF-12 receptor ligand-binding domain. activation, % at 6.8 µM. AID 687014. actives 1.8% (n = 370,000). HEK293 GAL4-hgDAF12 UAS-luciferase reporter, agonist luminescence; normalized to butyrate control;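 active = activation above a cutoff set at the mean of all screened compounds plus 3 SD, cut at about 10% in these data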;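 also: 0% = DMSO wells and 100% = sodium butyrate wells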
ssDAF12 agonist – S. stercoralis DAF-12 activation, primary screen; actives 1% (n = 370,000); HEK293 ssDAF-12/GRIP1 lit1-tk-luc reporter, luminescence; % of 3 µM dafachronic acid response; activation, % at 6.8 µM;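 active = activation above the mean over all tested compounds plus 3 SD, cut at about 0.9% in these data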;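 also: 0% = DMSO-only wells and 100% = 3 µM delta7-dafachronic acid wells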
DAX1 inh-1 – inhibitors of DAX1 repression of SF-1 activated StAR promoter. HEK293T StAR-luciferase reporter, SF-1/DAX-1 repression relief. actives 1.1% (n = 370,000). inhibition, % at 6.8 µM;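 active = inhibition above the mean over all tested compounds plus 3 SD, cut at about 3.6% in these data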;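 also: 0% = DAX-1 cells with DMSO and 100% = cells lacking DAX-1 with DMSO; higher inhibition means more luminescence from relief of DAX-1 repression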
DAX1 inh-2 – inhibits human nuclear receptor DAX1; P51843; HEK293 Gal4-DAX1 luciferase reporter, luminescence; inhibition, % at 6.75 µM; actives 0.99% (n = 340,000);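 active = inhibition above the mean over all tested compounds plus 3 SD, cut at about 4.2% in these data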;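 also: 0% = DAX1-transfected cells with DMSO and 100% = empty-vector control cells with DMSO; inhibition shows as a rise in luminescence from relieved DAX1 repression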
Target sequence (P51843 207-470 limits assumed): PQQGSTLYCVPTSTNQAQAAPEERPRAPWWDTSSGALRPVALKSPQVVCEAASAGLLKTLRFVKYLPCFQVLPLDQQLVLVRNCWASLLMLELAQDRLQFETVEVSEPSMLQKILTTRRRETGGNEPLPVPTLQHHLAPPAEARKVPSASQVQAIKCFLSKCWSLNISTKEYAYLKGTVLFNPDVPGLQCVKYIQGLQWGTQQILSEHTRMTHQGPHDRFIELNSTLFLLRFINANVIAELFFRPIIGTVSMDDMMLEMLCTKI
hcDAF12 agonist – activates DAF-12 receptor from parasite H. contortus; actives 1.4% (n = 370,000); activation, % at 6.8 µM; HEK293 hcDAF-12 lit1-tk-luc reporter, luminescence; 0% DMSO, 100% Δ7-dafachronic acid; AID 652067;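 active = activation above the mean of all tested compounds plus 3 SD, cut at about 5.5% in these data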;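 also: 100% = response to 3 µM Δ7-dafachronic acid high control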
AHR act – activates the human aryl hydrocarbon receptor; activation, % at 5 µM; P35869; actives 2.5% (n = 320,000); AHR-responsive luciferase reporter cells, luminescence; in the data active = activation above about 47%;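 also: 0% = vehicle wells and 100% = reference agonist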
LXR ag – activates human LXR-beta, counter-screen for hcDAF-12 agonists; HEK293 Gal4-LXR tk-luc reporter, luminescence, 24 h; normalized: DMSO 0%, positive control 100%; shares compounds with hcDAF12 agonist; activation, % at 6.8 µM; 3,400 tested, under 10 active;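 active = mean percent activation of the reporter above a cutoff set as the average over tested compounds plus their standard deviation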
Target sequence (P55055 whole entry, looked up, the tested form may be a part): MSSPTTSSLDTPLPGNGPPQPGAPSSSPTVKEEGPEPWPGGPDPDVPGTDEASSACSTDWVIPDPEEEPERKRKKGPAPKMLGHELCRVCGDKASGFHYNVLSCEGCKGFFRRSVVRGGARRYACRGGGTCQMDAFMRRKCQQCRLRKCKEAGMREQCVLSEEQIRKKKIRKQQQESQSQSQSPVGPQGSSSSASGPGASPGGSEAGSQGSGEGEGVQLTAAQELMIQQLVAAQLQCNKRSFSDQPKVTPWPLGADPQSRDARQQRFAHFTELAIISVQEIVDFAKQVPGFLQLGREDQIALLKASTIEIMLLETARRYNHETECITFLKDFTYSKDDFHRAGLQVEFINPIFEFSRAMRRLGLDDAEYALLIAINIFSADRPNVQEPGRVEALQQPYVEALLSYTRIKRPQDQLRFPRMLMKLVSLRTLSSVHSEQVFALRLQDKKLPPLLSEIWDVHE
hcDAF12 conf – confirmation of H. contortus DAF-12 agonists | shares compounds with hcDAF12 agonist | AID 743032 | HEK293 hcDAF-12 lit1-tk-luc reporter, luminescence; % of Δ7-dafachronic acid response | activation, % at 6.8 µM | actives 61% (n = 3,400);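 active = mean activation across triplicate tests above the threshold derived from the earlier primary screen, cut at about 5.5% in these data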;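 also: 0% = DMSO only wells and 100% = 3 µM Δ7-dafachronic acid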
Active calls of the source: *. Compounds with a hit are over-represented: about 5.7% of the library has one in this group of screens.

Results for N/C(=N\OC(=O)c1cccc(Cl)c1)c1ccccn1 ?
hgDAF12 agonist: 10.1; ssDAF12 agonist: 0.9; DAX1 inh-1: 3.9*; DAX1 inh-2: -4.5; hcDAF12 agonist: 12.6*; AHR act: 70.3*; LXR ag: 1.5; hcDAF12 conf: 8.2*

How did O=[N+]([O-])c1ccc(O)c(C(C#Cc2ccccc2)N2CCOCC2)c1 (stereo not drawn) do in these assays?
hgDAF12 agonist: 4.7; ssDAF12 agonist: -1.4; DAX1 inh-1: 0.7; DAX1 inh-2: -1.0; hcDAF12 agonist: -0.1; AHR act: 2.5

Results for S=C(Nc1ccc(Br)cc1)N1CCCC1 ?
hgDAF12 agonist: 0.9; ssDAF12 agonist: -1.6; DAX1 inh-1: 0.5; DAX1 inh-2: 1.0; hcDAF12 agonist: 7.4*; AHR act: 4.3; LXR ag: -0.1; hcDAF12 conf: 2.4

What do the screens show for `COc1cccc(NC(=O)CN(C)C(=O)c2cc(-c3ccccc3)nn2-c2ccccc2)c1`?
hgDAF12 agonist: -1.6; ssDAF12 agonist: -1.0; DAX1 inh-1: -0.8; DAX1 inh-2: -1.1; hcDAF12 agonist: -2.6; AHR act: 0.2

Results for Brc1cccc(-c2nc3c4ccccc4ccn3c2Cc2ccccc2)c1 ?
hgDAF12 agonist: 1.3; ssDAF12 agonist: 1.0*; DAX1 inh-1: -0.9; hcDAF12 agonist: 7.2*; LXR ag: -0.1; hcDAF12 conf: 7.4*

What do the screens show for `Cc1nc(NC(=O)c2cccs2)ccc1Br`?
hgDAF12 agonist: 19.2*; ssDAF12 agonist: 1.6*; DAX1 inh-1: 1.9; DAX1 inh-2: 1.1; hcDAF12 agonist: 9.8*; AHR act: 16.3; LXR ag: 1.4; hcDAF12 conf: 10.6*

Results for C=C(C1=CCN(S(=O)C(C)(C)C)[C@H]1CCO)c1ccccc1 (stereo partly drawn) ?
hgDAF12 agonist: -1.3; ssDAF12 agonist: -0.7; DAX1 inh-1: 0.0; DAX1 inh-2: 0.9; hcDAF12 agonist: -0.1

How did Cc1ccc(-c2nc(-c3ccccc3)no2)cc1 do in these assays?
hgDAF12 agonist: 12.7*; ssDAF12 agonist: 0.2; DAX1 inh-1: 3.9*; DAX1 inh-2: 2.3; hcDAF12 agonist: 6.8*; AHR act: -9.6; LXR ag: 1.4; hcDAF12 conf: 8.5*

What do the screens show for `CN(C)CCCNc1oc(-c2ccccc2)nc1C#N`?
hgDAF12 agonist: -0.4; ssDAF12 agonist: -1.6; DAX1 inh-1: 0.1; DAX1 inh-2: 0.6; hcDAF12 agonist: -1.6; AHR act: 0.8

How did Cn1c(SCC(=O)NC2CCCCC2)nnc1-c1ccccc1O do in these assays?
hgDAF12 agonist: -2.6; ssDAF12 agonist: 0.0; DAX1 inh-1: 0.3; DAX1 inh-2: 1.0; hcDAF12 agonist: -0.7; AHR act: -3.6

What do the screens show for `Cc1ccc(-n2nnc(-c3nccn3C)n2)cc1`?
hgDAF12 agonist: 6.6; ssDAF12 agonist: 0.0; DAX1 inh-1: 3.1; DAX1 inh-2: -3.2; hcDAF12 agonist: 6.9*; AHR act: 4.0; LXR ag: 1.1; hcDAF12 conf: 7.3*

Results for O=C(Cc1nnc(NC(=O)c2ccccc2)s1)N/N=C/c1ccco1 ?
hgDAF12 agonist: 2.4; ssDAF12 agonist: 1.3*; DAX1 inh-1: 0.9; DAX1 inh-2: -1.2; hcDAF12 agonist: 7.5*; AHR act: 114.6*; LXR ag: -0.2; hcDAF12 conf: 0.4

What do the screens show for `C/C(=N\NC(=O)c1ccccc1)c1c(C)[nH]n(-c2ccccc2)c1=O`?
hgDAF12 agonist: 6.7; ssDAF12 agonist: -0.2; DAX1 inh-1: 0.9; DAX1 inh-2: 4.8*; hcDAF12 agonist: 9.2*; AHR act: 4.3; LXR ag: -0.3; hcDAF12 conf: -1.1

Results for COC(=O)[C@]12C[C@H](CC(=O)NCc3cccc4ccccc34)C(=O)N(Cc3ccc4c(c3)OCO4)C1=C[C@H](COCc1ccccc1)O[C@@H]2C ?
hgDAF12 agonist: -1.2; ssDAF12 agonist: -1.4; DAX1 inh-1: -2.1; hcDAF12 agonist: -3.3

Results for c1ccc(-c2c[nH]c3ccc(OCc4ccc5ccccc5n4)c(-c4ccccc4)c23)cc1 ?
hgDAF12 agonist: 5.7; ssDAF12 agonist: -0.2; DAX1 inh-1: 0.1; hcDAF12 agonist: 7.4*; LXR ag: -0.2; hcDAF12 conf: 3.0

What do the screens show for `CCCC1(c2ccccc2)NC(=O)N(CC(=O)N(C)Cc2c(F)cccc2Cl)C1=O` (stereo not drawn)?
hgDAF12 agonist: 0.8; ssDAF12 agonist: -0.5; DAX1 inh-1: -0.1; DAX1 inh-2: 0.2; hcDAF12 agonist: 1.0; AHR act: -2.5

Results for CCOC(=O)C1CCCCN1C(=O)CCc1nnc(-c2ccc3c(c2)OCO3)o1 (stereo not drawn) ?
hgDAF12 agonist: 4.5; ssDAF12 agonist: -1.1; DAX1 inh-1: 3.5; DAX1 inh-2: 0.8; hcDAF12 agonist: 7.7*; AHR act: 15.5; LXR ag: 0.0; hcDAF12 conf: 1.5

What do the screens show for `O=c1c2ccccc2nnn1COc1ccc(F)cc1Cl`?
hgDAF12 agonist: 4.3; ssDAF12 agonist: -1.5; DAX1 inh-1: 0.3; DAX1 inh-2: 0.3; hcDAF12 agonist: 1.3; AHR act: -2.3

How did Cc1ccc(NC(=O)N2CCc3ccccc3C2)cc1 do in these assays?
hgDAF12 agonist: 8.2; ssDAF12 agonist: 0.6; DAX1 inh-1: 1.5; DAX1 inh-2: 2.2; hcDAF12 agonist: 7.4*; AHR act: 16.2; LXR ag: 0.8; hcDAF12 conf: 6.7*

Results for O=C(Nc1ccccc1)Nc1cccc2nsnc12 ?
hgDAF12 agonist: 8.8; ssDAF12 agonist: 2.3*; DAX1 inh-1: 3.0; DAX1 inh-2: 2.5; hcDAF12 agonist: 8.9*; AHR act: 22.8; LXR ag: 1.2; hcDAF12 conf: 12.2*

What do the screens show for `O=C(CCOc1ccc(F)cc1)Nc1nccs1`?
hgDAF12 agonist: -1.0; ssDAF12 agonist: -0.7; DAX1 inh-1: 0.3; DAX1 inh-2: -0.6; hcDAF12 agonist: -1.4; AHR act: 1.0

How did Cn1c(O)c(N=Nc2nc(-c3ccccc3)cs2)c2ccccc21 do in these assays?
hgDAF12 agonist: 1.5; ssDAF12 agonist: -0.3; DAX1 inh-1: 0.2; DAX1 inh-2: 1.4; hcDAF12 agonist: 11.8*; AHR act: 54.1*; LXR ag: 0.0; hcDAF12 conf: 7.4*

How did O=C(CNC(=O)c1ccc(Br)o1)Nc1cccc(S(=O)(=O)N2CCCC2)c1 do in these assays?
hgDAF12 agonist: -1.2; ssDAF12 agonist: -1.3; DAX1 inh-1: -1.1; DAX1 inh-2: 0.6; hcDAF12 agonist: -2.0; AHR act: 4.0

What do the screens show for `Cc1ccc(C=Nc2cc([N+](=O)[O-])ccc2C)s1`?
hgDAF12 agonist: 3.6; ssDAF12 agonist: 0.1; DAX1 inh-1: -0.2; DAX1 inh-2: -0.4; hcDAF12 agonist: 6.9*; AHR act: 9.8; LXR ag: -0.3; hcDAF12 conf: 1.4

Source: PubChem BioAssay (The Scripps Research Institute Molecular Screening Center)
